# NIH3T3 tox – NIH 3T3 cell cytotoxicity; Potency, µM (top dose mostly 96.7 µM), inactives show at the highest dose activity change, negative = cytotoxicity, actives largely listed as inhibitors; NIH 3T3 viability, CellTiter-Glo ATP luminescence, 48-72 h; 4.3% of 94,000 active; AID 1345082; note: % is set by controls: 0 for no effect and ±100 for the full control effect; nearly all actives have a fitted effect of over 55% in size
#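 Cells were seeded at 400 per well, treated with pin-transferred compound, and kept 48 or 72 hr at 37 °C before CellTiter-Glo addition and luminescence imaging of cellular ATP.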
# FLuc inh-1 – inhibitors of firefly (Photinus pyralis) luciferase; P08659; purified P. pyralis luciferase, luminescence, biochemical; Potency, µM (highest dose often 115 µM), most hits filed as inhibitors; 2.5% of 76,000 active; AID 1347043; note: % is set by controls: 0 for no effect and ±100 for the full control effect; nearly all actives have a fitted effect of over 65% in size
# Target sequence (P08659 whole entry, looked up): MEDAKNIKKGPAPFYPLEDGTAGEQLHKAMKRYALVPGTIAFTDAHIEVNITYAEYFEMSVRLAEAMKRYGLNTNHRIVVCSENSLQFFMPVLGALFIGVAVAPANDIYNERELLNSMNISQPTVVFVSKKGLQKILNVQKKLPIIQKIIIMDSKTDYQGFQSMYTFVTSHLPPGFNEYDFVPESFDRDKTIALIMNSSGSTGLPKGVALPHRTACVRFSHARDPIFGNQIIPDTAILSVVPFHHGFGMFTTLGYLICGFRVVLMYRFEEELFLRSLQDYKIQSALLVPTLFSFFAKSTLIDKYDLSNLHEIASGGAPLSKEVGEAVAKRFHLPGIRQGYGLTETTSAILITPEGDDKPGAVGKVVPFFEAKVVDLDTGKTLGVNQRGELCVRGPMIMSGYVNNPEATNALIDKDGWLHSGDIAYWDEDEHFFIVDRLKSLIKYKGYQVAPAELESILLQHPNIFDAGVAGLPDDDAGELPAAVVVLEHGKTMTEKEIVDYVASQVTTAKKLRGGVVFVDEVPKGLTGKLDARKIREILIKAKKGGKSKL
#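 Purified P. pyralis luciferase (10nM final) in 50mM Tris acetate pH 7.5, 10mM Mg acetate, 0.01% Tween-20, 0.05% BSA with 10uM D-luciferin and 10uM ATP. Compounds titrated qHTS. Luminescence imaged on CCD.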
# hNpr1 antagonist – human Npr1 receptor antagonism | HEK293 hNpr1 GloSensor cGMP, ANP-stimulated luminescence | AID 1347048 | Potency, µM (top dose mostly 46.3 µM), inactives show top-dose activity change, negative = inhibition, usual class: inhibitors | 1.6% of 76,000 active; calls by dose curve; note: % is set by controls: 0 for no effect and ±100 for the full control effect; nearly all actives have a fitted effect of over 60% in size
#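 HEK293 cells stably expressing human Npr1 and cGMP GloSensor pGS-40F, loaded 2 h with 2% GloSensor reagent, given compound 30 min at room temperature. Luminescence read before and 20 min after 0.1 nM hNppA.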
# HEK293 tox – kills HEK 293 cells; HEK 293 viability, ATP luminescence (CellTiter-Glo), 48-72 h; Potency, µM (titrated, usually from 115 µM), without a hit: at the top dose activity change, negative = cytotoxicity, usual class: inhibitors; 6.6% of 94,000 active; AID 1345083; note: % is set by controls: 0 for no effect and ±100 for the full control effect; nearly all actives have a fitted effect of over 60% in size
#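 Cells seeded first (HEK 293, 250 cells/well), then compound added by pintool. Incubation ran 48 or 72 hr at 37 degree Celsius. CellTiter-Glo was added and luminescence imaged after 10 min at room temperature.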
# FLuc SDR no ATP – stabilizes firefly luciferase without ATP | shares compounds with FLuc inh-1 | Purified FLuc-C-HiBiT, Nano-Glo HiBiT luminescence, no ATP | Potency, µM (doses to about 32.7 µM), without a hit: at the highest dose activation (signal gain), most hits filed as activators | 7.8% of 1,300 active | AID 1963318; note: nearly all actives have a fitted effect of over 55% in size
# FLuc SDR ATP – binders stabilizing firefly luciferase, plus ATP. AID 1963319. Potency, µM (titrated, usually from 32.7 µM), without a hit: at the highest dose activation (gain of signal), hits mostly activators. purified FLuc-C-HiBiT + ATP, HiBiT complementation luminescence. shares compounds with FLuc inh-1. 8.7% of 1,300 active;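 note: signal reports ligand binding via conformational change of the enzyme rather than luciferase catalysis; % of control where 0% means no effect; nearly all actives have a fitted effect of over 55% in size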
# FLuc inh-2 – inhibitors of firefly luciferase enzymatic activity; purified FLuc-C-HiBiT enzyme, luciferin luminescence; 42% of 1,300 active; AID 1963320; shares compounds with FLuc inh-1; Potency, µM (titrated, usually from 32.7 µM), for the others: at the highest dose activity change, negative = inhibition, most hits filed as inhibitors; note: % is set by controls: 0 for no effect and ±100 for the full control effect; nearly all actives have a fitted effect of over 70% in size
# * = called active by the depositor; i = inactive; ? = inconclusive; . = not tested or not shown; [ ] = dose if it differs, or a comment. A selection: hits, their analogues and other compounds. The true share with any hit is near 11%. Unless noted, calls come from the whole dose curve; as a rule, active = well fitted curve in the direction sought with a large enough effect; inconclusive = small, poorly fitted or top-dose-only effect, or another doubt; inactive = no such curve, though single readings can be large; an effect the other way counts as inactive or inconclusive. Potency is the fitted concentration of half-maximal effect.
SMILES,NIH3T3 tox,FLuc inh-1,hNpr1 antagonist,HEK293 tox,FLuc SDR no ATP,FLuc SDR ATP,FLuc inh-2
Cc1ccc(-c2cc3c(=O)n(CCNC(=O)c4nn(C)c5ccccc45)ccn3n2)c(C)c1,?,1.4µM*,-24%,?,?,?,1.6µM*
CCCN1CCC(N2CCC3(CC2)CC(C(=O)N2CCOCC2)N(C)C3)CC1 (stereo not drawn),-21%,.,.,-2%,.,.,.
COc1ccc(Nc2cc3c(cn2)CN(Cc2ccncc2)CCN3)cc1OC,?,i,-1%[70.6 µM],?,.,.,.
Cc1nn2c(c1-c1ccccc1Oc1ccccc1)N(C(=O)c1cnccn1)CCC2,?,i,2%[70.6 µM],i,.,.,.
Cc1ccsc1CN1CCC2(CCC2N2CCOCC2)CC1 (stereo not drawn),-17%,.,.,-6%,.,.,.
Cc1ccc(-c2cn3cc(C(=O)NCCN4CCOCC4)nc3s2)cc1,-18%,.,.,-5%,.,.,.
O=C([C@H]1CCCN1C(=O)c1ccccc1Cl)N1CCCC(c2nc3ccncc3[nH]2)C1 (stereo partly drawn),-19%,.,.,0%,.,.,.
COc1ccc(C(=O)Nc2cccc(-c3nc4ccccc4s3)c2)cc1,.,.,.,.,14%,9%,-15%
O=C(Cc1ccc(F)cc1)N1CCCC(C(=O)N2CCC(c3nc4ncccc4[nH]3)CC2)C1 (stereo not drawn),-24%,.,.,-26%,.,.,.
COc1ccc(C(=O)Nc2noc3ccccc23)cc1,.,.,.,.,9.9µM*,3.1µM*,0.88µM*
c1ccc(CCCNc2nccc(-c3ccccn3)n2)nc1,-30%,10µM*,2%,?,14%,15%,1%
O=C(NCc1ccc2c(c1)OCO2)c1cc(-c2cccc(C(F)(F)F)c2)c2nncn2n1,-20%,.,.,-17%,.,.,.
O=C(Cc1ccc(F)cc1)N1CCN(C(=O)c2cccc(-c3ccccn3)c2)CC1,-23%,.,.,?,.,.,.
CC(C)CCNC(=O)c1ccc2c(c1)nc1n2CCCCC1,.,.,.,.,?,?,9.9µM*
Cc1cc(NCCc2cnccn2)nc(-c2ccccc2O)n1,?,10µM*,0%,?,16%,13%,-17%
O=c1n(CCN2CCCC(N[S+](=O)([O-])c3ccccc3)C2)nc2n1CCCC2 (stereo not drawn),-13%,.,.,i,.,.,.
O=C(c1ccc(F)cc1)N1CCN(C(=O)c2nc3cccnc3n(Cc3ccccc3)c2=O)CC1,-9%,.,.,-7%,.,.,.
CNCCN1C(=O)CC[C@H]2CN(C(=O)c3cnc4nc(C)[nH]n4c3=O)CC[C@H]21,-20%,i,3%,?,.,.,.
COc1ccccc1-c1cc(C(=O)Nc2ccc(F)cc2)nn2cnnc12,-30%,.,.,?,.,.,.
Cc1cccc(NC(=O)Nc2ccc(F)cc2)n1,.,.,.,.,18%,13%,?
O=C([C@@H]1C[C@@H](O)[C@H](O)[C@@H]2NC(=S)N(c3ccc(F)cc3)[C@@H]21)N1CCCCC1,-1%[138 µM],?,2%[70.6 µM],-2%[172 µM],.,.,.
COCC(=O)Nc1nc2c(s1)C[C@]1(C)CC[C@@H]3[C@H](OC(=O)[C@H]3C)[C@H]1[C@@H]2C,-21%[138 µM],0.63µM*,5.6µM*,?,6.4µM*,4.5µM*,1.6µM*
Cn1ncc2c(C(=O)NCC(F)(F)F)cc(-c3ccc(Cl)cc3Cl)nc21,-42%,.,.,-5%,.,.,.
O=C1NCCCCCCN(Cc2ccncc2)[C@@H]2CN(C(=O)NCCc3ccccc3)CC[C@H]12,-16%,i,-1%,?,.,.,.
COc1ccc(-c2cc(-c3cccc(NC(C)=O)c3)cn3cncc23)cc1,?,?,-18%[70.6 µM],?,.,.,.
SMILES,NIH3T3 tox,FLuc inh-1,hNpr1 antagonist,HEK293 tox,FLuc SDR no ATP,FLuc SDR ATP,FLuc inh-2
CC(=O)N1CCN(C(=O)c2cn(CCN)nn2)[C@H]2CS(=O)(=O)C[C@H]21,-3%,i,-3%,-4%,.,.,.
O=C(C1CCC1)N1c2ccccc2CC1c1noc(C2CCOCC2)n1 (stereo not drawn),-15%,1.8µM*,?,?,21%,19%,?
Cc1oc2ccn(Cc3cccc(F)c3)c(=O)c2c1C(=O)NCc1cccc(F)c1,?,i,-16%,?,.,.,.
N#Cc1c(-n2ncnc2-c2cccc(Br)c2)sc2c1CCCCC2,.,.,.,.,31%,?,3.1µM*
O=C(NCc1ccccc1)c1ccc2nnc(-c3cc[nH]c3)n2c1,-28%[138 µM],.,.,?,.,.,.
O=C(O)c1cccc(-c2noc(-c3cc([N+](=O)[O-])cc([N+](=O)[O-])c3)n2)c1,.,.,.,.,6%,?,3.1µM*
CCNc1cc(N2CCC(CCC(=O)O)CC2)ncn1,-8%,32µM*,0%,11%,13%,9.9µM*,5.6µM*
CC(C)(C)c1ncc(-c2ccccc2)[nH]1,-15%[174 µM],.,.,-13%[230 µM],.,.,.
COc1cccc(CNC(=O)N2c3ccccc3CC2c2noc(C3CCOCC3)n2)c1 (stereo not drawn),-30%,5µM*,-4%,-23%,14%,14%,?
CC(C)c1ccc(CN2CC(Oc3ccccc3C(=O)NC3CC3)C2)cc1,?,i,-4%,?,.,.,.
Cc1cccc(OCC(=O)Nc2cccc(-c3nc4ccccc4s3)c2)c1,.,.,.,.,14%,10%,?
CCC1Oc2ccc(NC(=O)C3CCCC3)cc2CN(Cc2ccc(F)cc2)C1=O (stereo not drawn),?,i,-22%,?,.,.,.
CC(C)NC(=O)c1cc(-c2cccc(C(F)(F)F)c2)c2nncn2n1,-6%,.,.,-4%,.,.,.
CCCCOC(=O)N1CCC2(CC1)[C@H](C(=O)OCC)[C@@H](OC)C(=O)N2C,?,.,.,-10%,.,.,.
O=C(NC1CCCCC1)N[C@H]1CO[C@H]2[C@@H]1OC[C@@H]2n1nnnc1-c1ccc2c(c1)OCO2,-20%,i,2%,-22%,.,.,.
O=C(Cc1n[nH]c(=O)c2ccccc12)NC1CCCc2c1[nH]c1ccccc21 (stereo not drawn),?,i,-18%,?,.,.,.
CC1=C[C@@H](CNC(=O)COCC(=O)O)[C@H](C(C)C)C[C@H]1Cc1nc2ccc(C)cc2[nH]1,2%[174 µM],i,-2%[70.6 µM],-20%[172 µM],.,.,.
O=C(c1ccncc1)N1CCC2(CC1)CC(N(C(=O)c1ccccc1)C1CC1)CCO2 (stereo not drawn),-27%,i,-2%,-29%,.,.,.
COc1ccc(NC(=O)Nc2cccc(-c3ccc(N4CCOCC4)nn3)c2)cc1Cl,?,0.63µM*,13µM*,22µM*,?,?,1.2µM*
O=C(c1ccc(F)cc1)N1CCCC2(CN[S+](=O)([O-])c3cnccc3N2)C1 (stereo not drawn),-10%,.,.,-2%,.,.,.

# Compound activity as filed in PubChem.
